G9a block: blocks human histone lysine methyltransferase G9a; G9a H3K9 monomethylation, AlphaScreen, 2 h; 350,000 compounds, 8.8% hits; Potency, µM (titrated, usually from 102 µM), inactives show at the top dose activity, negative = inhibition, usual class: inhibitors; AID 504332; also: % is scaled to controls: 0 for no effect and ±100 for the full control effect; nearly all actives have a fitted effect of over 75% in size
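Using a bead-based AlphaScreen, monomethylated H3K9 product from 2 h room-temperature reactions (G9a 20 nM, peptide 500 nM, SAM 20 uM) was detected with 0.5 ug/mL rabbit anti-H3K9me1 antibody.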
JMJD2A Tudor inh: inhibitors of human JMJD2A Tudor domain | O75164 | AlphaScreen JMJD2A-Tudor / H3K4me3 peptide binding | Potency, µM (titrated, usually from 114 µM), inactives show at the top dose activity change, negative = inhibition, actives largely listed as inhibitors | 390,000 compounds, 4.4% hits; also: % is scaled to controls: 0 for no effect and ±100 for the full control effect; nearly all actives have a fitted effect of over 50% in size
L3MBTL1 inh: L3MBTL1 (human) inhibition. AlphaScreen L3MBTL1–H3K9me1 peptide binding. Potency, µM (top dose mostly 57.1 µM), without a hit: at the highest dose activity, negative = inhibition, actives largely listed as inhibitors. Q9Y468. 230,000 compounds, 0.66% hits; also: % is scaled to controls: 0 for no effect and ±100 for the full control effect; nearly all actives have a fitted effect of over 60% in size
Target sequence (Q9Y468 whole entry, looked up): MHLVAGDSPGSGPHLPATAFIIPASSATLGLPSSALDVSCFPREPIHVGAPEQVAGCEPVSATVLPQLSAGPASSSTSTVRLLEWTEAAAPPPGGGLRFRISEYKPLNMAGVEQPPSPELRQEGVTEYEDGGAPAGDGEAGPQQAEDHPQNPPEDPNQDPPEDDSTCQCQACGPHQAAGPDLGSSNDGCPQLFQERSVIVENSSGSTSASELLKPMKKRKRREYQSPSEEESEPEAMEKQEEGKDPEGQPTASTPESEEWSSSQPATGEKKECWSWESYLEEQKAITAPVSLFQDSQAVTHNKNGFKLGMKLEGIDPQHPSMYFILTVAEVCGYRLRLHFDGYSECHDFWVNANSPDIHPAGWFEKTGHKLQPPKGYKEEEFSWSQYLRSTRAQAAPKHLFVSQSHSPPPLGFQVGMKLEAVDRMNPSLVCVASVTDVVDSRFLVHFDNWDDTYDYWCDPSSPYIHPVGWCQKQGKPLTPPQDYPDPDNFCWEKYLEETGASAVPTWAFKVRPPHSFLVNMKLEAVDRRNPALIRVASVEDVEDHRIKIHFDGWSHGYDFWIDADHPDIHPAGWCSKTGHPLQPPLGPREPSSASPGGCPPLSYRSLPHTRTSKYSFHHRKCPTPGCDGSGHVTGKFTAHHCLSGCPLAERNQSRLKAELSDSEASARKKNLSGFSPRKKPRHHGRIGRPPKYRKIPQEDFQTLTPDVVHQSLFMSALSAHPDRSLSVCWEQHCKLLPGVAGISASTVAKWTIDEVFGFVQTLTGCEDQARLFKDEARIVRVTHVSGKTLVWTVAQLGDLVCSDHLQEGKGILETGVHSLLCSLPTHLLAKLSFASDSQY
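AlphaScreen assay: L3MBTL1 (50 nM final) was preincubated 30 min at room temperature with biotinylated H3(1-15)K9me1 peptide (75 nM final), then 30 min with library compounds; streptavidin donor and nickel chelate acceptor beads (10 ug/mL final) added, 30 min dark.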
BAZ2B inh: BAZ2B (human) inhibition; Q9UIF8; AlphaScreen BAZ2B-H3K14Ac peptide displacement; Potency, µM (top dose mostly 114 µM), inactives show at the highest dose activity change, negative = inhibition, actives largely listed as inhibitors; 360,000 compounds, 4.4% hits; AID 504333; also: % is scaled to controls: 0 for no effect and ±100 for the full control effect; nearly all actives have a fitted effect of over 60% in size
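Protein-peptide AlphaScreen: BAZ2B 50 nM, b-H3K14Ac 50 nM, 1x PBS pH 7.4 + 0.01% Tween-20. Preincubation 30 min RT; cpd 30 min RT (top 110 uM); beads 20 min RT, light-protected.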
HP1b binding inh: blocks HP1-beta chromodomain binding to methylated histone tails; 390,000 compounds, 0.56% hits; P83916; AID 540317; AlphaScreen HP1-beta / biotin-H3K9me3 peptide binding; Potency, µM (top dose mostly 114 µM), for the others: at the highest dose activity change, negative = inhibition, usual class: inhibitors; also: nearly all actives have a fitted effect of over 70% in size
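HP1-beta protein (50 nM final) preincubated 30 min at room temperature with biotinylated H3(1-18)K9me3 peptide (50 nM) in PBS pH 7.4, 0.01% Tween-20, then compound added for 30 min. AlphaScreen streptavidin donor/nickel chelate acceptor beads (10 ug/mL final), 30 min dark, luminescence read.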
Sfp inh: inhibitors of Bacillus subtilis Sfp phosphopantetheinyl transferase. AID 1490. Potency, µM, without a hit: largest response in the series, negative = inhibition, hits mostly inhibitors. 310,000 compounds, 3.5% hits. Biochemical Sfp PPTase activity, qHTS;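 also: the enzyme is Sfp with the accession as filed and its product quenches rhodamine fluorescence; 0% = enzyme reaction without inhibitor and -100% = no enzyme wells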
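With Hepes-Na pH 7.6 buffer containing 10 mM MgCl2, Sfp (15 nM) modified BHQ-2-YbbR (12.5 uM) using rhodamine-CoA (5 uM). Two reads 30 minutes apart at 525/598 nm yielded each well's rate.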
Numbers without * were called inactive; u = inconclusive; x = not tested or not shown; ! = not confirmed by another sample; [ ] = dose if it differs, or a comment. Only some compounds are listed: those with a hit (about 12% of all), similar ones and a draw of the others. Calls follow the shape of the dose curve; as a rule, active = well fitted curve in the direction sought with a large enough effect; inconclusive = small, poorly fitted or top-dose-only effect, or another doubt; inactive = no such curve, though single readings can be large; an effect the other way counts as inactive or inconclusive. Potency is read from the fitted curve at half-maximal effect.

SMILES	G9a block	JMJD2A Tudor inh	L3MBTL1 inh	BAZ2B inh	HP1b binding inh	Sfp inh
C#CCOCCOCCOCCNc1nc(N2CCOCC2)nc(N2CCN(C(=O)Cn3cc(CC(C)O)nn3)CC2)n1 (configuration not stated)	79.4µM*	-18.3%	4.9%	-14.2%	21.5%	23.9%
CC1CC(C)(C)NC(=S)N1CCC(=O)NCc1ccc(F)cc1 (configuration not stated)	39.8µM*	-6.6%	19.4%	-3.4%	20.4%	10.2%
O=C(CN1C(=O)CC(c2ccc(F)cc2)=Nc2ccccc21)NCc1ccccc1Cl	-2.1%[59 µM]	-27.7%	x	-8.7%	24.6%	x
Nc1ccc(Nc2nc(-c3ccncc3)cs2)cc1	39.8µM*	56.2µM*	x	u	-31.1%	-4.0%
CN(C)CCNC(=O)/C(=N\O)c1ccccn1	50.1µM*	-8.9%	-5.5%	u	19.8%	u
Cc1cccc(OCCCCCn2ccnc2)c1	31.6µM*	3.16µM*	-8.4%	50.1µM*	u	4.4%
CCCN1CCc2c(sc(NC(=O)CCS(=O)(=O)c3ccccc3)c2C(N)=O)C1	u	-10.4%	x	-17.2%	-5.8%	-0.5%
O=c1[nH]c2ccc(Cl)cc2c(-c2ccccc2)c1N1CCOCC1	-2.1%[59 µM]	u	2.9%	-6.9%	24.0%	-7.0%
O=C(Nc1ncc2c(n1)CC(c1ccco1)CC2=O)c1ccco1 (configuration not stated)	-15.7%[59 µM]	-5.5%	x	-32.4%	29.4%	31.6µM*
COc1ccccc1Nc1nc(-c2c(C)[nH]c3ccccc23)cs1	14.1µM*	50.1µM*	-8.5%	39.8µM*	u	-14.5%
COc1ccc(/C=N/NS(=O)(=O)c2ccc(C)cc2)cc1OC(=O)c1ccccc1	-22.3%[59 µM]	-32.0%	x	79.4µM*	5.4%	3.0%
Cc1cn2c(=O)cc(COc3ccccc3NC(=O)c3ccccc3C)nc2s1	-3.9%[59 µM]	-11.6%	x	-0.5%	31.9%	x
Cc1nonc1CN(C)C(=O)CC1C(=O)NCCN1Cc1c(F)cccc1Cl (configuration not stated)	6.8%	-16.7%	3.7%	1.1%	37.9%	u
CC#C[C@]1(O)CC[C@H]2[C@@H]3CCC4=CC(=O)CCC4=C3[C@@H](c3ccc(N(C)C)cc3)C[C@@]21C	9.47µM*!	15.8µM*	u	12.6µM*	u	-5.3%
c1ccc(-c2ccccc2OCCCCn2ccnc2)cc1	x	20µM*	-6.7%	50.1µM*	39.8µM*	u
CCOc1ccccc1NC(=O)CSc1nc2ccccc2c(=O)n1CC1CCCO1 (configuration not stated)	4.47µM*	-8.1%[57.1 µM]	x	1.3%	-0.9%	u
S=C(Nc1ccccc1)Nc1nc2ccccc2n1CCOc1ccc(Br)cc1	u	u	6.31µM*	3.16µM*	-1.2%	-28.3%
CCN(c1ccc(NS(=O)(=O)c2cc(Cl)ccc2Cl)cc1)C(C)C	7.08µM*	50.1µM*	u	35.5µM*	u	-16.5%
Cn1nccc1C(=O)N1CCCC(N2CCN(Cc3ccc4c(c3)OCO4)CC2)C1 (configuration not stated)	12.4%	-1.4%	x	-17.0%	28.3%	11.3%
CCOC(=O)c1sc(NS(=O)(=O)c2ccc(C)cc2)nc1C	50.1µM*	-7.1%	-1.0%	u	38.6%	2.4%
Cc1ccc(CNC(=O)CCCN2C(=O)CCn3nc(-c4cccn4C)cc32)cc1	-8.7%[59 µM]	-27.8%	x	u	-5.3%[57 µM]	x
Cc1cccc(NC(=O)CN(C)C(=O)C2CC2)c1C	9.0%[2.33 µM]	-3.8%	-0.3%	3.2%	22.3%	x
C#CCCc1ccccc1/C=[N+](/C)[O-]	-23.4%[2.33 µM]	-18.7%	-13.9%	-34.1%	-9.7%	x
Cc1ccc(S(=O)(=O)NC(=O)CSc2nc3ccccc3s2)cc1	50.1µM*	-16.5%	1.4%	-0.8%	25.3%	2.6%
CC(=O)Nc1cc(NC(C)=O)cc(C(=O)N2CCCC3CCCCC32)c1 (configuration not stated)	50.1µM*	56.2µM*	x	50.1µM*	u	5.5%
O=c1[nH]c2ccc(Cl)cc2c(-c2ccccc2)c1CN1CCOCC1	35.5µM*	u	-3.6%	-8.9%	2.3%	-4.3%

Source: PubChem BioAssay (National Center for Advancing Translational Sciences (NCATS))
